# Records with an inconclusive call do not appear. Where a call stands in place of a potency, no number is given. Active and inactive are the calls of the source. The call rests on the fitted dose curve; in most records, active means well fitted cell-killing curve with a large enough effect; inconclusive means small, poorly fitted or top-dose-only effect; inactive means flat fitted curve, though single readings scatter.
# Assay: qHTS assay to identify small molecule inhibitors of chordoma cells - UCH-2 (AID 1259356)
# Conditions: UCH-2 chordoma viability, CellTiter-Glo ATP luminescence, 48 h; series mostly up to 46.1 µM
# Excerpt: NIH Chemical Genomics Center [NCGC]
# Chordoma is a rare and slow growing tumor that can occur anywhere along the spine, from the base of the skull to the tailbone. Current treatment options for chordoma is surgery and radiation therapy for those who are not candidates for surgery. But chordomas tend to return in the same location or surrounding areas of the original tumor after surgery and/or radiation. Chemotherapy can slow down the progression of the tumor. As chordoma is slow growing, the general cytotoxic agents that kill fast growing cells are ineffective, and some patients have been reported to respond to molecularly targeted drugs.
# NCATS Pharmaceutical Collection (NPC) containing approximately 3000 clinically approved and investigational drugs were used to screen at 15 concentrations in a chordoma cell lines, UCH-2, to identify small molecule compounds that can inhibit chordoma cell growth.
# NCGC Assay Protocol Summary:
# Human chordoma cell line UCH-2 was dispensed at 800 per well in 4uL of culture medium into white solid bottom 1536-well plates (Corning Life Sciences, Corning, NY) using a Multidrop Combi (Thermo Scientific, Waltham, MA) dispenser. The assay plates were incubated at 37 C and 5% CO2 for an overnight, and then 23nL of compounds dissolved in DMSO and positive control were transferred using a Pintool station (Wako, San Diego, CA). Compound treatment was followed by the addition of 1uL of the combination compounds (1uM Auranofin, 500nM each of Camptothecin, Doxorubicin, Rubitecan, and Topotecan) and assay medium to each well of the assay plates using Flying Reagent Dispenser (FRD, Aurora Discovery, San Diego, CA). The assay plates were incubated at 37 C and 5% CO2 for 48hr. Then 5uL of CellTiter-Glo reagent (Promega Corporation, Madison, WI) was added to each well of the assay plates using FRD. After 30min incubation at room temperature, the luminescence signal was quantified using a ViewLux plate reader (PerkinElmer, Shelton, CT).
row,Structure (SMILES),Potency
1,C=CC[C@]1(O)CC[C@H]2[C@@H]3CCC4=CCCC[C@@H]4[C@H]3CC[C@@]21C,inactive
2,O[C@H]1[C@H]2[C@H](O)CCCN2C[C@H]1O,inactive
3,CCCCCc1cc(O)c2c(c1)OC(C)(C)[C@@H]1CCC(C)=C[C@@H]21,inactive
4,CN1C2CCC1CC(OC(c1ccccc1)c1ccc(Cl)cc1)C2 (stereo not given),inactive
5,COC1=CC=C2[C@H]3Cc4ccc(OC)c5c4[C@@]2(CCN3C)[C@H]1O5,inactive
6,C[C@]12C=CC(=O)C=C1CC[C@@H]1[C@@H]2CC[C@]2(C)OC(=O)CC[C@@H]12,inactive
7,C[C@@H](Cc1ccccc1)NCCC(c1ccccc1)c1ccccc1,inactive
8,C=CCN(C1=NCCN1)c1c(Cl)cccc1Cl,inactive
9,C[C@]12CC[C@H](OS(=O)(=O)O)CC1=CC[C@@H]1[C@@H]2CC[C@]2(C)C(=O)CC[C@@H]12,inactive
10,O=C(CS(=O)C(c1ccccc1)c1ccccc1)NO (stereo not given),inactive
11,O=C1C[C@@H]2OCC=C3CN4CC[C@]56c7ccccc7N1[C@H]5[C@H]2[C@H]3C[C@H]46,inactive
12,C[N+]1(C)[C@@H]2CC[C@H]1CC(OC(=O)c1c[nH]c3ccccc13)C2 (stereo not given in full),inactive
13,O=C(O)C(Cl)(Cl)Cl,inactive
14,C[C@H]1CC[C@@H]2[C@@H](C)[C@H]3[C@H](C[C@H]4[C@@H]5CC=C6CC(O[C@@H]7O[C@H](CO)[C@H](O)[C@H](O[C@@H]8O[C@H](CO)[C@@H](O)[C@H](O)[C@H]8O)[C@H]7O[C@H]7O[C@@H](C)[C@H](O)[C@@H](O)[C@H]7O)CC[C@]6(C)[C@H]5CC[C@]34C)N2C1 (stereo not given in full),inactive
15,C[C@]12C[C@H]3S[C@H]3C[C@@H]1CC[C@@H]1[C@@H]2CC[C@]2(C)[C@@H](O)CC[C@@H]12,inactive
16,CCOC(=O)c1ccccc1C(=O)OCC,inactive
17,C#CCN1CC(=O)N(COC(=O)C2C(C=C(C)C)C2(C)C)C1=O (stereo not given),inactive
18,CCOc1ccc2c3c1O[C@H]1[C@@H](O)C=C[C@H]4[C@@H](C2)N(C)CC[C@@]341,inactive
19,Cc1cc(C)cc(C(=O)OC2C[C@H]3CC[C@@H](C2)N3C)c1 (stereo not given in full),inactive
20,O=C1C[C@@H]2OCC=C3CN4CC[C@]56c7ccccc7N1[C@H]5[C@H]2[C@H]3C[C@H]46 (tested in a mixture with another compound),inactive

row,Structure (SMILES),Potency
1,c1ccc2sc(SNC3CCCCC3)nc2c1,inactive
2,C[N+]1(C)CCCCC1COC(=O)C(O)(c1ccccc1)c1ccccc1 (stereo not given),inactive
3,CCCCCCCCOC(=O)c1ccccc1C(=O)OCCCCCCCC,inactive
4,O=c1ccc2cc(O[C@@H]3O[C@H](CO)[C@@H](O)[C@H](O)[C@H]3O)c(O)cc2o1,inactive
5,CC(Cc1ccccc1)NC=O (stereo not given),inactive
6,CCCCC[C@@H](O)C1C(=O)OC(C)[C@H](O)/C=C/C=C/C=C/C=C/C=C(\C)C(O)C(O)C(O)C[C@H](O)C[C@H](O)C[C@H](O)C[C@H](O)C[C@@H]1O (stereo not given in full),inactive
7,OC(c1ccccc1)(c1ccccc1)C1CN2CCC1CC2 (stereo not given),inactive
8,CC(=O)O[C@H]1CC[C@@]2(C)C(=CC[C@@H]3[C@@H]2CC[C@]2(C)C(=O)CC[C@@H]32)C1,inactive
9,O=C(NCNC(=O)NC1C(=O)NC(=O)N1CO)NC1C(=O)NC(=O)N1CO (stereo not given),inactive
10,CCON=O,inactive
11,O=P(O)(O)C(Cl)(Cl)P(=O)(O)O,inactive
12,FC(F)OC(F)(F)C(F)Cl (stereo not given),inactive
13,ClC=C(Cl)Cl,inactive
14,CCN(CC)CCO[C@H]1CC[C@@]2(C)C(=CC[C@@H]3[C@@H]2CC[C@]2(C)C(=O)CC[C@@H]32)C1,inactive
15,S=C(S)N1CCNCC1,inactive
16,O=c1c2ccccc2[se]n1-c1ccccc1,inactive
17,CN1[C@@H]2CC[C@H]1CC(OC1c3ccccc3CCc3ccccc31)C2 (stereo not given in full),inactive
18,COC([CH2][Hg])CNC(=O)c1ccccc1OCC(=O)O (stereo not given),inactive
19,O=C(OCCN1CCCCC1)C(O)(c1ccccc1)c1ccccc1,inactive
20,Oc1ccc2c3c1O[C@H]1[C@@H](O)CC[C@@]4(O)[C@@H](C2)N(CC2CCC2)CC[C@]314,inactive

# From PubChem BioAssay (NCATS)
